A word on the viability: it is a read-out of living cells in per cent, often relative to untreated cells. As usually defined, the inhibition is the drop in the measured response relative to a control, in per cent.

Inconclusive results are not listed. Activity calls are given as the source filed them.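 How the source made its calls, unless noted: active means inhibition over a set limit, the all-compound mean plus 3 SD, in both replicate runs; inconclusive means over that limit in just one replicate run; inactive means at or under that limit in both runs.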

The nature of assay [1]: Her2 expression decrease, cell viability multiplex – SKBR3 breast tumor cells, AlphaScreen, ATP viability, primary screen (AID 461;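 active means Her2 level under about 52% in both replicate screens, with viability over 70% of control, limit read from the data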;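 on Her2 level: lower value means less Her2 protein in the cells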;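 on viability: percent of carrier control wells set as 100% viability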). Conditions: SKBR3 Her2 protein level, 18-24 h, measured here: SKBR3 viability, ATP luminescence, at 10 µM.
The target in assay [2] is Receptor tyrosine-protein kinase erbB-2 (Homo sapiens) (UniProt P04626). Described as above. Conditions: 18-24 h, at 10 µM, stronger effect = lower value.
Assay [3] in a line: reduced viability of SK-BR-3 breast cancer cells – cell-based, 24 h, human, pilot screen (AID 572;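 active means viability at or below 10% of carrier control in both of two separate runs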;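 further: compound exposure lasted between 18 and 24 h rather than exactly 24 h; 100% = carrier-treated control wells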). To be noted: SK-BR-3 viability, CellTiter-Glo luminescence, at 10 µM, stronger effect = lower value.
A short description of assay [4]: HUVEC growth inhibition – cell-based, human, primary screen (AID 575;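 active means viability at or below 30% in both replicate assays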;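 further: 100% = median of untreated cell wells with 0.1% DMSO on each plate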). To be noted: HUVEC proliferation, CellTiter-Glo luminescence, 72 h; at 10 µM; stronger effect = lower value. A general note: Cellular ATP, detected with luciferase, serves as a proxy for viable cell number.
Assay [5] can be described thus: H69AR cell proliferation blockers – human, duplicate replicates, primary screen (AID 580;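 active means viability at or under a set limit in both replicates, limit being median viability minus 3 SD, cut at about 48% in these data, passing the limit was not always enough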;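 further: 100% = mean luminescence of untreated wells and 0% = no signal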). Conditions: H69AR lung tumor cells viability, ATP luminescence, 72 h; at 10 µM; stronger effect = lower value.
Assay [6] in a line: MRP1 drug-resistance reversers in H69AR cells – cell-based, doxorubicin co-treatment, pilot screen (AID 601;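 active means viability loss from added drug above about 55%, and viability with drug at most 40%, in both replicates, limit read from the data, passing the limit was not always enough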). Conditions: CellTiter-Glo, 72 h, at 10 µM; for differential viability (reversal): stronger effect = higher value.
The nature of assay [7]: yeast transport mutant growth inhibition pilot in 384-well plates, post-Golgi transport modulator project (AID 636; in the data active means inhibition above about 31%). To be noted: absorbance 615 nm, about 18 h, stronger effect = higher value.
A short description of assay [8]: growth suppression of yeast trafficking mutant, preliminary HTS, modulators of trafficking downstream of Golgi apparatus project, 1536-format plate, OD 615 nm (AID 637; in the data active means inhibition above about 30%). Conditions: yeast transport mutant growth, absorbance 615 nm, 18 h; stronger effect = higher value.
Assay [9] is described as follows: S. cerevisiae growth inhibition in permissive medium (OD615), pilot counter-assay for S. cerevisiae lifespan shortening project, permissive growth control (AID 705;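 active means growth inhibition above 25% in both replicates, a cutoff set 3 SD above the mean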). To be noted: OD615, 24 h, at 10 µM, stronger effect = higher value.
Assay [10] in a line: S. cerevisiae growth inhibition in restrictive medium, OD615, pilot screen, restrictive growth control, yeast lifespan reduction project (AID 706;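 active means growth inhibition above a set limit, 3 SD over mean compound inhibition, in both replicates, cut at about 43% in these data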;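 further: modified DeaD lifespan yeast strain shifted to restrictive glucose medium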). Conditions: OD615, 48 h, at 10 µM, stronger effect = higher value.
Assay [11] is described as follows: doxorubicin toxicity protection in MRP-1 cells – H69AR cells, CellTiter-Glo, duplicate, MRP-1 activator project, pilot screen (AID 807;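 active means viability increase at or above a cutoff of the median across tested compounds plus 3 SD, cut at about 8.5% in these data, passing the limit was not always enough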;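 further: compound pretreatment 18-22 h then 72 h combined with doxorubicin; 0% = doxorubicin alone and 100% = vehicle without doxorubicin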). Conditions: H69AR viability with doxorubicin, CellTiter-Glo luminescence; at 10 µM; stronger effect = higher value.
A short description of assay [12]: viability of HCT116 without oncogenic beta-catenin – human colon tumor cells, pilot screen (AID 823;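 active means cell viability at or below a set limit in both duplicate runs, the limit being the all-compound median minus 4 SD, cut at about 23% in these data, passing the limit was not always enough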;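 further: 0% = wells killed by 20 µM Hyamine and 100% = untreated DMSO cell wells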). Conditions: HCT116 beta-catenin knockout viability, CellTiter-Glo, 60 h; at 10 µM; stronger effect = lower value.
Assay [13] in a line: viability of PTEN-null HCT116 cells – cell-based, HCT116 clonal line, CellTiter-Glo, pilot screen (AID 824;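 active means viability at or below 27.92% in each of two runs, the all-compound median minus 4 SD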;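 further: 0% = 20 µM Hyamine control and 100% = vehicle cell control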). Conditions: HCT116 PTEN-deleted viability, 60 h, at 10 µM, stronger effect = lower value.
Assay [14] can be described thus: RAM pathway blockade in budding yeast – dse1pr::URA3 reporter, 5-FOA selection, pilot screen (AID 869).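 Further: 0% = DMSO wells with no growth and 100% = 10 µM 1-NA-PP1 with full growth; RAM network block rescues cells from 5-FOA so hits raise OD615 growth.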 To be noted: S. cerevisiae dse1pr::URA3 5-FOA growth, OD615, 2 d; at 10 µM; stronger effect = higher value; strain carries analog-sensitive mutant Cbk1 kinase.
Assay [15] in a line: RAM signaling pathway blockade in yeast – S. cerevisiae, Pdr1DBD-CYC8 efflux-inhibited sensitized strain, primary screen (AID 1298;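 active means RAM network inhibition above 8.4% in each of two replicates, 3 SD over the compound average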;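 further: 0% = DMSO untreated cells without growth and 100% = 10 µM 1-NA-PP1 full growth; higher means more yeast growth rescued from 5-FOA killing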). To be noted: S. cerevisiae cbk1-as DSE1-URA3 strain, 5-FOA growth OD615, 2 d; at 50 µM; stronger effect = higher value.
Setting [16] is: H69AR cells + 2 uM doxorubicin, measured here: viability with 2 uM doxorubicin, stronger effect = lower value.
[17] abbreviates: H69AR cells, compound alone cytotoxicity.

Chain of Receptor tyrosine-protein kinase erbB-2 (Homo sapiens) (P04626 whole entry, looked up): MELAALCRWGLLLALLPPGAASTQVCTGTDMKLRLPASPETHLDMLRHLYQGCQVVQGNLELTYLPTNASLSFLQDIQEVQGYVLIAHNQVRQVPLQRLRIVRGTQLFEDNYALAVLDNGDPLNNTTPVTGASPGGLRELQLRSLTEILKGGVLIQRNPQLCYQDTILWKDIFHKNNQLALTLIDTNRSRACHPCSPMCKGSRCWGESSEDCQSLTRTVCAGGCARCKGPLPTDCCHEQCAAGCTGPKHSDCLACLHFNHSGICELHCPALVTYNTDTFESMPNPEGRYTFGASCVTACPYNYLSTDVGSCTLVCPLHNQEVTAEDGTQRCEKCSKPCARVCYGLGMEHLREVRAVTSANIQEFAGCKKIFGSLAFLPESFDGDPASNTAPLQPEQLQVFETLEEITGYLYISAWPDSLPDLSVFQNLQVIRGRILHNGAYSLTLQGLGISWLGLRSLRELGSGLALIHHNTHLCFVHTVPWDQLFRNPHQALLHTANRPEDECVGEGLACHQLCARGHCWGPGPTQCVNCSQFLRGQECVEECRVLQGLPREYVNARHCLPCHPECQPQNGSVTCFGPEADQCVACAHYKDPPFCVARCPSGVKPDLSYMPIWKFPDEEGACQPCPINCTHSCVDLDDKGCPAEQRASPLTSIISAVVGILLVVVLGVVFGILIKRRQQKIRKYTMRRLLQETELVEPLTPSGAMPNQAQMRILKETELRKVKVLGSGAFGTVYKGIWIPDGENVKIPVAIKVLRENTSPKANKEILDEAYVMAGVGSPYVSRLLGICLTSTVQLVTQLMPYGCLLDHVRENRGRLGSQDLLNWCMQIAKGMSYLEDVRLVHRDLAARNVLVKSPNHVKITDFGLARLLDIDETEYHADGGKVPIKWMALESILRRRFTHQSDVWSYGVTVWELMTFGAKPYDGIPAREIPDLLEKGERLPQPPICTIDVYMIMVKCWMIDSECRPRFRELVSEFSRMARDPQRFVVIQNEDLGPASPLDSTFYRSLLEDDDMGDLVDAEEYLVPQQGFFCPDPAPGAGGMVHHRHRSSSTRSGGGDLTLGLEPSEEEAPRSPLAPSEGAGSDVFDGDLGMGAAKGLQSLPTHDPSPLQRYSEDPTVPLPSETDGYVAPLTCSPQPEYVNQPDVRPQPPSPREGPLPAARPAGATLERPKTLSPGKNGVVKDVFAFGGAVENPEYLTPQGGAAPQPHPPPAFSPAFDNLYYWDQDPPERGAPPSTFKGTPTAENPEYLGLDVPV

Turning to `CC1CCN(c2oc(-c3ccccc3F)nc2C#N)CC1`, the viability in [1] was 82%; in assay [3], 82% (inactive); in assay [4], 78.7% (inactive); in assay [5], 92% (inactive); in assay [6] (setting [16]) it was 84.5%; in [6] (setting [17]), 92%. Also, the viability in assay [12] is 89.4% (inactive); in [13] it was 88.9% (inactive). In addition, the Her2 level in [2] was 95% (inactive). For the same compound, the differential viability (reversal) in assay [6] (H69AR cells + 2 uM doxorubicin) was 7.56% (inactive). The inhibition in assay [7] is -2.27% (inactive); in assay [8], 2.79% (inactive); in [14], 0.425% (inactive). Besides, the results for the growth inhibition in [9] and in assay [10] were -14.9% (inactive) and -13.1% (inactive), respectively. Moreover, the viability increase in [11] was 0.34% (inactive). For the same compound, the RAM network inhibition in assay [15] was 2.79% (inactive).

In the case of `Cc1cc(NC(=O)CSc2nc3c(c(=O)n2Cc2ccccc2)SC(C)C3)no1` (stereo not given), the viability in assay [1] was 104%; in assay [3], 104% (inactive); in assay [4] it was 74.5% (inactive); in assay [5], 92.1% (inactive); in [6] (setting [16]) it was 76.3%; in assay [6] (setting [17]) it was 92.1%. Also, the viability in assay [12] is 100% (inactive); in assay [13] it was 92.4% (inactive). Also, in [2], the Her2 level was 106% (inactive). Moreover, the differential viability (reversal) in assay [6] (H69AR cells + 2 uM doxorubicin) was 15.8% (inactive). Also, the values for the inhibition in assay [7], in [8] and in assay [14] were -3.33% (inactive), -1.83% (inactive) and 2.35% (inactive), respectively. In addition, the growth inhibition in assay [9] is -2.67% (inactive); in assay [10], -0.455% (inactive). In addition, in assay [11], the viability increase is -2.6% (inactive). For the same compound, the RAM network inhibition in assay [15] is 8.6% (inactive).

Turning to `CC(=O)Nc1ccc(S(=O)(=O)N2CCN(C(=O)CCC3CCCC3)CC2)cc1`, the viability in assay [1] is 84%; in [3], 84% (inactive); in [4], 99% (inactive); in [5] it was 92.9% (inactive); in assay [6] (setting [16]) it was 103%; in assay [6] (setting [17]), 92.9%. Moreover, the viability was 78.7% (inactive) in [12] and 81.8% (inactive) in assay [13]. Further, in assay [2], the Her2 level was 98.5% (inactive). In assay [6] (H69AR cells + 2 uM doxorubicin), the differential viability (reversal) was -9.75% (inactive). Moreover, the values for the inhibition in assay [7], in assay [8] and in [14] were -1.2% (inactive), -4.35% (inactive) and 0.505% (inactive), respectively. For the same compound, the growth inhibition in assay [9] is 0.295% (inactive); in assay [10], -1.04% (inactive). For the same compound, the viability increase in [11] is -2.79% (inactive). In assay [15], the RAM network inhibition was 2.16% (inactive).

Regarding `COc1cccc(-c2nnc(NC(=O)c3ccccc3Br)o2)c1`, the viability in assay [1] is 87%; in assay [3], 87% (inactive); in assay [4], 71.6% (inactive); in assay [5], 67% (inactive); in assay [6] (setting [16]) it was 89.2%; in assay [6] (setting [17]), 67%. Moreover, the viability in assay [12] is 71.7% (inactive); in assay [13] it was 73.2% (inactive). Also, the Her2 level in assay [2] was 85.5% (inactive). The differential viability (reversal) in assay [6] (H69AR cells + 2 uM doxorubicin) is -22.2% (inactive). For the same compound, the values for the inhibition in assay [7], in [8] and in assay [14] were -5.87% (inactive), 1.33% (inactive) and 1.46% (inactive), respectively. Further, the growth inhibition was -13.4% (inactive) in [9] and 13.6% (inactive) in assay [10]. In assay [11], the viability increase was -5.12% (inactive). For the same compound, in assay [15], the RAM network inhibition is -2.32% (inactive).

Regarding `CCn1cc(SCC(=O)Nc2cc(C)on2)c2ccccc21`, the viability in assay [1] was 110%; in [3] it was 110% (inactive); in assay [4] it was 89.4% (inactive); in assay [5] it was 84% (inactive); in [6] (setting [16]), 80.5%; in assay [6] (setting [17]), 84%. For the same compound, the viability in [12] and in assay [13] was 92.3% (inactive) each time. For the same compound, the Her2 level in assay [2] was 84% (inactive). Besides, the differential viability (reversal) in [6] (H69AR cells + 2 uM doxorubicin) was 3.56% (inactive). In addition, the inhibition in assay [7] is -4.13% (inactive); in [8], -1.15% (inactive); in [14], 1.87% (inactive). For the same compound, the growth inhibition was -5.85% (inactive) in [9] and -7.99% (inactive) in [10]. The viability increase in assay [11] was 1.09% (inactive). In addition, the RAM network inhibition in assay [15] is 2.85% (inactive).

The values above are taken from PubChem BioAssay.
